The values that follow come from paper PMC13494018.

A number with no mark means an inactive call. How the calls were made is not given here.

In the experiment the target is PDL1, Q9NZQ7.
PDL1, Q9NZQ7, sequence (Q9NZQ7 whole entry): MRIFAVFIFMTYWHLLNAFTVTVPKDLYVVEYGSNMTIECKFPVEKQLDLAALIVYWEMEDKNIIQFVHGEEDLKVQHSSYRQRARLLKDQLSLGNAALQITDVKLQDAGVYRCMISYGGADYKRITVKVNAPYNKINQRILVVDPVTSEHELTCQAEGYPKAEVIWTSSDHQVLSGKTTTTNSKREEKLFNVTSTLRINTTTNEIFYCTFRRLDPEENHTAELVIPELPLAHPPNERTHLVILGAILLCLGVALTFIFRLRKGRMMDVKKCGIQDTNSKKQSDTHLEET

B1: d8r1_design_ppi_149_dldesign_0_cycle0_af2pred (protein)
chain: DEAAEIFAKALDEMDKKVKEAKEEVKKALEEGEKKDPEEAKKKAKEIIEKAIKELKEIAEKAAKKVPKLGPAAKATAEATAKVLK
As to B1, the “binding in a display sort” value is “not found”.

B2: d8r1_design_ppi_306_dldesign_0_cycle0_af2pred (protein)
chain: DAARRAKAEALLKQAKEDFKKFAEQAKKEGPSVLKALKNINESVAEHLKKLDPELGEELKKYGEELIKKAEE
For the molecule B2, the “binding in a display sort” value was “not found”.

B3: d8r1_design_ppi_636_dldesign_0_cycle0_af2pred (protein)
chain: DYMDALAAMLKAAAEARALAAAGGDAAAIEAALAKAKELGEEAGKLKGESAKGFAEKVIANVEATIAAAKAARAA
B3: the “binding in a display sort” value is “not found”.

B4: d8r1_design_ppi_414_dldesign_0_cycle0_af2pred (protein)
chain: MEEELKKIKELGKKAAKLAEEEGEEGFKKAIAELEKAAAEAAKGEKAKELQKLVGQGIIDVGKAAYKKEEKKEEELAK
Consider B4, for which the “binding in a display sort” value is “not found”.

B5: d8r1_design_ppi_502_dldesign_0_cycle1_af2pred (protein)
chain: SLEELVAKAEKYLKEAAKLSPASLAPSVANALAGITEAAKVSPKAAYNLAKSFLDYVKKNGTAEAAKEAEKALEELEKAAK
With B5, the “binding in a display sort” value is “not found”.

B6: d8r1_design_ppi_655_dldesign_0_cycle1_af2pred (protein)
chain: DDNKAAANAAKTGGNSSNERAKKLLAAGIASGDKALIAQAATLFANAATLYAFANAKTGPEYQANVDAAKANQAAANAALA
Take B6: the “binding in a display sort” value is “not found”.

B7: d8r1_design_ppi_371_dldesign_0_cycle0_af2pred (protein)
chain: SAEKAALLAQGKAYFATAKAAAAAAIKLKEAGGSEKTVQALIEQAKAAGEKATALFEAYDPELGKKVKEEVDALLAAAKA
For B7, the “binding in a display sort” value was “not found”.

B8: d8r1_design_ppi_1471_dldesign_0_cycle0_af2pred (protein)
chain: MDDSFGKNVIIDAEREIKRFEEAAKKAEEEDKEVAKEIKKIAEEIKKEAEKIKKGEGKLEHSKKALEAMSKGARLVAEFKAK
As to B8, the “binding in a display sort” value was “not found”.

B9: d8r1_design_ppi_679_dldesign_0_cycle0_af2pred (protein)
chain: AAAAARAAIVDETIARIRAELASRPSLAAFAESVLRRGLALGNEAEAARNVAAMLEAAGATAAAAVAREAAARIEAL
As for B9, the “binding in a display sort” value was “not found”.

B10: d8r1_design_ppi_699_dldesign_0_cycle0_af2pred (protein)
chain: AAVAAAAAAGKAAIEKIEKAAKEAEKINKESGKALKSLAEQAKKLLAEGIANPATRDAKLAGVNNIAAGAETLAKALKEEKA
For B10, the “binding in a display sort” value is “not found”.

B11: d8r1_design_ppi_429_dldesign_0_cycle0_af2pred (protein)
chain: AAAARAAAAAEGAIAAAKLAGESGNLEALKAFVEAAHAAAAKADPATAAALKAKADATLEAAKKAFKEKEEA
Regarding B11, the “binding in a display sort” value is “not found”.

B12: d8r1_design_ppi_41_dldesign_0_cycle1_af2pred (protein)
chain: RGEEILKKAKEAATRALQLASKDPSLLPLALKALALASEAGYAIAHEGVEKGEELAEKAEKLTEEIEKLAE
With B12, the “binding in a display sort” value is “not found”.

B13: d8r1_design_ppi_1493_dldesign_0_cycle0_af2pred (protein)
chain: EEEKKKLREEAIKLAKKAAEIAKKSENAKEVIEEIEKAIKYLEEGDYEKAAKELAKAGRLADPEARGYINRALLKVGEAK
For B13, the “binding in a display sort” value is “not found”.

B14: d8r1_design_ppi_1316_dldesign_0_cycle1_af2pred (protein)
chain: SAVAKAAAAAAAAAKKALASHPAIGAAVARSIELGKLEEAAAFATAAAKALIGEEAGEALGKELDKLVAAAKAAA
As to B14, the “binding in a display sort” value is “not found”.

B15: d8r1_design_ppi_1319_dldesign_0_cycle1_af2pred (protein)
chain: AAAEELKTLAAESIGLIDQAEKALKAGTDELNYLKLVAASARKLGPEIAKLVTAALKAAKAGDKETALKYLKEARKLAEKIAA
Consider B15, for which the “binding in a display sort” value is “not found”.

B16: d8r1_design_ppi_1220_dldesign_0_cycle1_af2pred (protein)
chain: AEERAEELAKEAFKLLSEAAKAAATATTEEQVKKGEELAEKAKKLAEELLKEDPSKKGLSEGIKRAAEKVKKAAEEKKKEL
As for B16, the “binding in a display sort” value is “not found”.

B17: d8r1_design_ppi_423_dldesign_0_cycle0_af2pred (protein)
chain: SEFDKNMELLKEAGAAISELTARARAEADAAAAEGPDAVRAVAAERIEEARRITEELGEKSSLKESFRGMAERTARTIEAYAAAVIA
As to B17, the “binding in a display sort” value was “not found”.

B18: d8r1_design_ppi_246_dldesign_0_cycle1_af2pred (protein)
chain: ADPEAAARARAAAAVAGATELLKANPANTPAFAAANAEALADSPAAPEAKAAMAKIAAEAEKAAAARKAAEEAAK
For B18, the “binding in a display sort” value was “not found”.

B19: d8r1_design_ppi_302_dldesign_0_cycle1_af2pred (protein)
chain: DEEEGKKSALKAAETARRLAEEAAKQAKEKAADPALAKKYVAKAKAYAKAAEDIAKGFPDNAEIKAAAKEAKKAAQQAKEALKA
For the molecule B19, the “binding in a display sort” value is “not found”.

B20: d8r1_design_ppi_988_dldesign_0_cycle1_af2pred (protein)
chain: SEAAMAAAIAAAHAAAQAVVAADPAAAPFARALMSYAMLAVSDPAAGLAGLAAVAEAAAAAGAAAMAAVAAATRAALAAAHA
With B20, the “binding in a display sort” value was “not found”.

B21: d8r1_design_ppi_36_dldesign_0_cycle0_af2pred (protein)
chain: REEVRAKLEAAAAALREVDPVAGEGFRRLAELAFSGEVNGAWAALASLLEHYLPAAEAHDPELGAIVAEAREAALEEWERIQAE
Turning to B21, the “binding in a display sort” value was “not found”.

B22: d8r1_design_ppi_1305_dldesign_0_cycle0_af2pred (protein)
chain: ARAEELAEALLAKAKELSKLPMGEAAKAAAAEARALAEQDPETALAAAELAYKRASEDPSVSSKVRALLGAALGAATQQLAAQKAAA
With B22, the “binding in a display sort” value is “not found”.

B23: d8r1_design_ppi_1379_dldesign_0_cycle1_af2pred (protein)
chain: SAAAGAAVAAAGIAAMRAGAAADGLAGARAAAREAARAAMALFRKDPDAGAAALAALDAAWAAISAALAA
On to B23, for which the “binding in a display sort” value is “not found”.

B24: d8r1_design_ppi_1240_dldesign_0_cycle1_af2pred (protein)
chain: DDATLKQAAALIAEGQAAAAQATTDPAYAAKAKEAYKKAGEVYPESSEFFNIAGEKTAQAALDKYKAAQAAAAAAAA
For the molecule B24, the “binding in a display sort” value was “not found”.

B25: d8r1_design_ppi_480_dldesign_0_cycle1_af2pred (protein)
chain: SAAAATEAKAKAWAAEIIAAAKADPAAAAALATEVVATASEEEIRTLLNILAQQAFKSPDGLTALTAVSAAVAARYA
On to B25, for which the “binding in a display sort” value was “not found”.

B26: d8r1_design_ppi_429_dldesign_0_cycle1_af2pred (protein)
chain: AAAALAAAAAEGAIELAEYQVEIGNLEAARAFVEGALRAAARADPATAAELRARARAVLEEAERRHKERLEA
Turning to B26, the “binding in a display sort” value was “not found”.

B27: d8r1_design_ppi_1206_dldesign_0_cycle1_af2pred (protein)
chain: SPAAQWAALDADLKQARELAKKAKEVGNEEEAKKVEAALKKAEAAAAAARADPSLYHEARRAVGEAQVEALKVISKG
B27: the “binding in a display sort” value was “not found”.

B28: d8r1_design_ppi_479_dldesign_0_cycle1_af2pred (protein)
chain: AELAKEAKELAEKGIADPSKAPEAAREIAELFAEAVKKGDNEAAAEAHAELSRIYAANPEAGREGHILAAQLMSKYAVES
B28: the “binding in a display sort” value was “not found”.

B29: d8r1_design_ppi_1325_dldesign_0_cycle0_af2pred (protein)
chain: SSGKEKAAEYRAKADALAAQESPETQAQLRALAERVLKAAEEGVEALAKAAAEAAAFGAATSPTAQAAAREAIAAGVAL
On to B29, for which the “binding in a display sort” value was “not found”.

B30: d8r1_design_ppi_1444_dldesign_0_cycle0_af2pred (protein)
chain: MEELLARIEEALKRAKEVLKEAKKYSPGAEAIAKAALEAAERALALARAGPERAAEAERELRAAENAIAAAEKLLEA
With B30, the “binding in a display sort” value was “not found”.

B31: d8r1_design_ppi_991_dldesign_0_cycle0_af2pred (protein)
chain: AAAALTAAVAASIKGLAELARKAIDDKSVVKAAANAAKSAAALDKALGKEMSKKLEEAAKKSPEEAVKTIEEVAAKVAAAAAA
Regarding B31, the “binding in a display sort” value was “not found”.

B32: d8r1_design_ppi_93_dldesign_0_cycle1_af2pred (protein)
chain: ENKSIAQGLLKAMKAAYEQAKKSGKAAQLKATAEAAKAAAKKAKELGDEETAKELEKLAKEAKELAEKAAAAAA
With B32, the “binding in a display sort” value was “not found”.

B33: d8r1_design_ppi_640_dldesign_0_cycle0_af2pred (protein)
chain: SEEEEKKAEYLKKAGAAASRAGKVAAANAGNPEIQALAKKAAKALNEAFASNVEEAKKKAEEVEKLAAEAEALAA
Take B33: the “binding in a display sort” value was “not found”.

B34: d8r1_design_ppi_569_dldesign_0_cycle0_af2pred (protein)
chain: EPSPRVQALLHVGRAAATLIAASGTEAGRAAAAELARLAFEAAASSPEEGQKLLEEALARADEVAAGLPADAAAAVRAHLEAALAAMK
On to B34, for which the “binding in a display sort” value is “not found”.

B35: d8r1_design_ppi_156_dldesign_0_cycle0_af2pred (protein)
chain: MEEEREREEERRREARRMAQALENAAEAVAARAAAASPAEQPALARAAESLAAAAKVLQKEDPELGAAVEKRAEAILAEIRAR
For B35, the “binding in a display sort” value was “not found”.

B36: d8r1_design_ppi_955_dldesign_0_cycle0_af2pred (protein)
chain: LYAELAARVRAIMAAAGMSPREADTVAAFALAAAADPELEEAMREKMRKAAGPEFEPAVEEAIALAREAAAAL
For B36, the “binding in a display sort” value is “not found”.

B37: d8r1_design_ppi_353_dldesign_0_cycle1_af2pred (protein)
chain: TAAAKAAADAALANLQAFLDVVVAADPQNIARVEKAAQIAISGGKVLAAQHPEVADYAAGAATAAAQAAVDRAKALAAA
Consider B37, for which the “binding in a display sort” value was “not found”.

B38: d8r1_design_ppi_863_dldesign_0_cycle0_af2pred (protein)
chain: SRAERLIEEAERLAKEAKEAAKRVADSPVAPRAKALADATEAFAKGLKAAAAAGGSMEDQEALLRAARNTAEAAKILAEEAEAARAA
For B38, the “binding in a display sort” value was “not found”.
